# Inconclusive results are not listed. A number with no mark means an inactive call. Calls of active or inactive are those of the source. Unless noted, calls follow the shape of the full dose curve.
# Experiment: qHTS assay for small molecule agonists of the p53 signaling pathway (AID 651631)
# Conditions: HCT-116 p53RE-bla reporter, beta-lactamase FRET ratio, 16 h; series mostly up to 73.3 µM; activation: at the top concentration
# How it was run: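 Fluorescence intensity from cleaved LiveBLAzer B/G substrate (2 h, room temperature) served as the signal. Beforehand, HCT-116 reporter cells bearing p53 response elements were treated 16 h at 37 °C with DMSO-dissolved compounds.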
# % is scaled to controls: 0 for no effect and ±100 for the full control effect.
# Also: nearly all actives have a fitted effect of over 15% in size.
SMILES,outcome,activation
O=C[C@H](O)[C@@H](O)[C@H](O)[C@H](O)CO,inactive,–
CCOC(=O)c1cccc(N)c1,–,-2.45%
NC(=O)c1cn(Cc2c(F)cccc2F)nn1,–,-3.53%
FC(F)OC(Cl)C(F)(F)F (stereo not given),–,-3.6%
O=C1NC(=O)[C@@]2(CCOc3ccc(F)cc32)N1,–,-1.7%
O=C(CCCN1CCC(O)(c2cccc(C(F)(F)F)c2)CC1)c1ccc(F)cc1,–,4.71%
CC(C)c1cc2c(cc1S(=O)(=O)O)[C@@]1(C)CCC[C@@](C)(C(=O)O)[C@@H]1CC2,–,-3.64%
CCN(Cc1ccncc1)C(=O)C(CO)c1ccccc1 (stereo not given),–,1.14%
CC(=O)CC(C)(C)C1CCCCC1,–,-3.45%
Cc1cc2c(cc1S(N)(=O)=O)S(=O)(=O)CCC2,–,2.92% [at 34.7 µM]
O=S(O)CO,inactive,–
N=C(N)c1ccccc1,–,-0.475%
N=c1nc(N2CCCCC2)cc(N)n1O,–,3.15%
CC/C=C\CC/C=C/C(OCC)OCC,–,-2.33%
COc1ccc(CCN(C)CCCC(C#N)(c2cc(OC)c(OC)c(OC)c2)C(C)C)cc1OC (stereo not given),–,-2.45%
CC(C)(CC(=O)O)C(=O)O,–,-1.66%
CS(=O)(=O)O,–,1.32% [at 95.1 µM]
COc1nc(N)nc2c1ncn2[C@@H]1O[C@H](CO)[C@@H](O)[C@@H]1O,–,0.614%
CCN1CCC[C@H]1CNC(=O)c1cc(S(N)(=O)=O)ccc1OC,–,3.37%
Oc1ccc(C2CNCCc3c2cc(O)c(O)c3Cl)cc1 (stereo not given),–,-4.83%
COC(=O)c1c(Cl)c(Cl)c(C(=O)OC)c(Cl)c1Cl,–,-1.55%
OC[C@]1(O)OC[C@@H](O)[C@H](O)[C@@H]1O,inactive,–
CN1CCC(=C2c3ccccc3CC(=O)c3sccc32)CC1,–,-4.31%
Brc1c(NC2=NCCN2)ccc2nccnc12,–,-2.39%
O=C1CC2CC1C1CCCC21 (stereo not given),–,-1.43%
CC(C)(C)NCCNC(C)(C)C,–,-2.27%
Cc1ccc(Cl)cc1Cl,–,-0.477%
CC[N+](C)(C)c1cccc(O)c1,–,3.13% [at 34.7 µM]

# Experiment: qHTS assay for small molecules that induce genotoxicity in human embryonic kidney cells expressing luciferase-tagged ATAD5 (AID 651632; active = well fitted activation curve with a large enough effect in the repeat runs)
# Conditions: HEK293T ATAD5-luciferase induction, 16 h; series mostly up to 83.3 µM; activation: at the top concentration
# How it was run: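 DMSO vehicle served as the control. HEK293T reporter cells, 16 hr at 37C, then 30 min Amplite at room temperature; ATAD5 induction is measured as luciferase activity.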
row,SMILES,activation
1,CCO[Si](CCC1CCC2OC2C1)(OCC)OCC (stereo not given),2.18%
2,CN1C(=O)N(C)C(O)C1O (stereo not given),-2.69%
3,CCOC(=O)c1c(C)n(C)c2ccc(O)cc12,0.592%
4,CC(=O)CC(C)C,2.04%
5,CC(=O)OCC(=O)[C@@]1(O)CC[C@H]2[C@@H]3CCC4=CC(=O)CC[C@]4(C)[C@H]3C(=O)C[C@@]21C,4.21%
6,CCc1ccc(O)c(OC)c1,-1.31%
7,CC(=O)OCC(CCn1cnc2cnc(N)nc21)COC(C)=O,3.64%
8,Cc1c(O)cccc1O,-2.47% [at 95.3 µM]
9,c1cnc(N2CCN(Cc3ccc4c(c3)OCO4)CC2)nc1,-1.54%
10,OCCCC1CCCCC1,-2.44%
11,COCCCOCCCOC,-1.12%
12,COC(=O)CC(C)=O,0.966%

# From PubChem BioAssay (Tox21)
